Hits are enriched below; roughly 1.5% of the tested compounds scored in any of these assays.
RecA intein inh = inhibitors of M. tuberculosis RecA intein splicing; P9WHJ3; cell-free RecA intein splicing, fluorescence; inhibition, % (test concentration not listed); actives 0.75% (n = 290,000); AID 2221; in the data active means inhibition above about 30%;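 further: 0% = vehicle wells and 100% = reference inhibitor control wells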
DUSP3 inh = blocks human VHR1 dual specificity phosphatase | inhibition, % at 13.3 µM | AID 1654 | recombinant VHR phosphatase, pNPP absorbance | actives 0.52% (n = 290,000); in the data active means inhibition above about 50%
CCHFV vOTU inh = blocks the CCHF virus ovarian tumor domain protease. actives 0.55% (n = 370,000). AID 651958. CCHFV vOTU protease, Pep-AMC fluorescence. inhibition, % at 11.5 µM; in the data active means inhibition above about 30%; further: 0% = vehicle wells with enzyme and 100% = no enzyme wells
SARS 3CLpro inh = SARS-CoV 3CLpro protease inhibition | actives 0.14% (n = 290,000) | AID 1706 | P0C6X7 | recombinant SARS-CoV 3CLpro, quenched FRET peptide cleavage | inhibition, % at 6 µM; in the data active means inhibition above about 12%
GFP chromophore = counter-screen GFP chromophore formation inhibition; shares compounds with RecA intein inh; cell-free GFP chromophore formation, fluorescence; EC50, µM; actives 83% (n = 2,100); call rule not given here
* marks the source's active call; other numbers are inactive results; · = no result shown.

SMILES | RecA intein inh | DUSP3 inh | CCHFV vOTU inh | SARS 3CLpro inh | GFP chromophore
Cc1[nH]c2ccccc2c1C(C#N)(C#N)C1C(=O)c2ccccc2C1=O | 42* | 5 | -13 | 4 | 34*
CS/C(=C/[N+](=O)[O-])Nc1cccc2c1C(C)CC2(C)C (stereo not given) | 67* | 6 | -4 | 2 | 38*
CC1CCc2c(sc3nc(C(C)(C)C)nc(N4CCN(C(=O)CCl)CC4)c23)C1 (stereo not given) | 83* | -10 | 18 | 6 | 0.96*
CCOC(=O)c1ccc(NC(=O)N2CCN(Cc3ccccc3)CC2)cc1 | -1 | 1 | -7 | 3 | ·
N#C[C@@H]1N[C@H](CO)[C@@H]1c1ccccc1 | · | · | -4 | · | ·
CCOc1ccc(NC(=O)N(c2ccccc2)c2ccccc2)cc1 | · | -10 | -10 | 2 | ·
O=C(NC1CCCCC1)C(c1cccnc1)N(C(=O)CCl)c1cccc(Cl)c1 (stereo not given) | 79* | -9 | 5 | 3 | 5.9*
CCOc1ccc(CCNC(=O)c2cc3sccc3n2CC)cc1OC | · | · | -4 | · | ·
CC1=NNC(=O)C1C(c1ccccc1)C(C#N)C#N (stereo not given) | 80* | 24 | -1 | 6 | 16*
O=C(N/N=C/c1cc(Cl)cc([N+](=O)[O-])c1O)c1ccccc1NS(=O)(=O)c1cccs1 | 33* | 14 | 8 | 3 | >38
C[C@@H]1CN([C@H](C)CO)C(=O)CCCn2nncc2CO[C@H]1CN(C)S(=O)(=O)c1ccc(C#N)cc1 | · | · | 0 | · | ·
N#CC1=C(N)N(c2ccccc2)C(c2ccco2)C1(C#N)C#N (stereo not given) | 8 | 9 | 3 | -1 | ·
O=C(OCn1ncc(Br)c(Br)c1=O)c1ccccc1Cl | 64* | 3 | · | 1 | 1.8*
CC(=O)c1ccc(OCC(O)COc2ccc(C(C)=O)cc2)cc1 | -3 | 30 | -13 | -7 | ·
CSc1nc(=S)n(-c2ccc([N+](=O)[O-])cc2)c(C)c1C(C)=O | 35* | 38 | -8 | 3 | >38
O=C(C1CC(=O)N(c2ccccc2)C1)N1CCN(c2ccc(F)cc2)CC1 (stereo not given) | 0 | 6 | -8 | -12 | ·
CCN(C(=O)COC(=O)CCc1c[nH]c2ccccc12)c1c(N)n(Cc2ccccc2)c(=O)[nH]c1=O | 1 | · | -3 | · | ·
CCOc1ccc(NC(=O)c2c(NC(=O)CNCCN3CCOCC3)sc3c2CCC3)cc1 | 1 | 11 | 16 | -10 | ·
Brc1ccc(CNc2ccc3ncccc3c2)cc1 | 39* | 7 | -6 | -2 | >38
CC(O)(c1cccc(F)c1)c1nc(-c2cccc(C(F)(F)F)c2)cs1 (stereo not given) | · | · | 21 | · | ·
COc1cc(OC)c(NS(=O)(=O)c2ccc3c(c2)NC(=O)CO3)cc1Cl | -6 | 10 | -3 | -6 | ·
C=CCn1c(SCCN2CCOCC2)nc2c1c(=O)[nH]c(=O)n2C | 1 | 18 | 1 | 0 | ·
CCOC(=O)CCCCCC(=O)Nc1ccc2c(c1)C(=O)N([C@@H](C)CO)C[C@@H](C)[C@H](CN(C)C(=O)Nc1ccccc1)OCCCC[C@H](C)O2 | · | · | 11 | · | ·
COC(=O)C1C(O)=C(C=Nc2ccccc2)C(=O)CC1(C)C (stereo not given) | -7 | 15 | 5 | 2 | ·
CS(=O)(=O)c1ncc(Cl)c(C(=O)Nc2ccc3ccccc3c2)n1 | 31* | 17 | 10 | 4 | 12*
SMILES | RecA intein inh | DUSP3 inh | CCHFV vOTU inh | SARS 3CLpro inh | GFP chromophore
O=C1NC(=O)C(=Cc2cc3c(cc2[N+](=O)[O-])OCO3)C(=O)N1 | 39* | 14 | -6 | 2 | >38
O=C(O)CN1C(=O)/C(=C\c2cccc(OC(=O)c3ccco3)c2)SC1=S | 31* | 6 | 8 | 9 | >38
N#Cc1ncc(Cc2ccccc2)nc1C#N | 82* | 14 | 11 | -1 | 5*
O=C(Cc1ccccc1F)Nc1nc2ccccc2[nH]1 | 38* | 22 | -11 | 4 | >38
CCCCCCCCCCOC(=O)Cn1c(COc2ccc(OC)cc2)[n+](C)c2ccccc21 | 42* | 10 | · | 2 | 11*
COc1ccc(C(=O)/C(=C/c2cccs2)c2nc3ccccc3o2)cc1 | 46* | -21 | 8 | 5 | >38
CN(C)c1ccc2nsnc2c1[N+](=O)[O-] | 32* | 23 | 14 | 0 | >38
CCOc1ccccc1NC(=O)c1nc(S(=O)(=O)Cc2cccc(C)c2)ncc1Cl | 8 | 6 | 8 | -5 | ·
Cc1noc(C)c1COC(=O)Cc1ccc(Br)cc1 | 1 | 0 | 1 | -3 | >38
CC1=NN(c2ccccc2)C(=O)C1/C=C1\C(=O)NC(=O)N(c2ccc(C)c(C)c2)C1=O (stereo not given) | 41* | 35 | 14 | -1 | 16*
CCCNC(=O)CCc1nnc2ccc(N3CCC(C)CC3)nn12 | 0 | 1 | 2 | 3 | ·
CCOC(=O)c1nnc(-c2ccccc2)nc1Sc1ccccc1Cl | 40* | 18 | -1 | -5 | 2*
CC(=O)N(CCC(Cc1ccccc1)c1ccc2c(c1)OCO2)Cc1ccccc1F (stereo not given) | 36* | 19 | -1 | 0 | >38
NS(=O)(=O)c1ccc2c(c1)C(=NO)c1cc(S(N)(=O)=O)ccc1-2 | 0 | -28 | -13 | 1 | ·
O=S1(=O)c2ccc(N3CCCC3)cc2Oc2ccccc2CN1Cc1cn(Cc2ccccc2C(F)(F)F)nn1 | · | · | 6 | · | ·
O=C(N/N=C/c1ccc(OC(=O)c2ccco2)cc1)c1ccc[n+]([O-])c1 | 32* | · | 2 | · | >38
NC(=O)C(=CNc1nc(-c2ccc(Cl)c(Cl)c2)cs1)C(N)=O | · | 26 | · | 1 | ·
COc1ccc(CNC(=O)C(c2ccncc2)N(C(=O)Cc2cccs2)c2ccccc2)cc1 (stereo not given) | · | 11 | 3 | 4 | ·
O=C1CC(CSc2ccc(Cl)cc2)=NN1 | 91* | 14 | -1 | 0 | 8.8*
O=C(CSCc1ccc([N+](=O)[O-])cc1)N/N=C/c1cccnc1 | 38* | 30 | -1 | 1 | >38
CC1(C)c2ssc(=S)c2-c2ccccc2N1C(=O)CSC1=NCCS1 | 51* | 2 | -6 | 5 | 4.6*
COc1cccc(NC(=O)CSc2c3c(nc4ccccc24)CCCC3)c1 | 70* | 4 | -12 | 0 | 24*
O=C(Nc1ccc(F)cc1)OCc1cn(Cc2cccc(Cl)c2)nn1 | · | · | -4 | · | ·
COCc1c(C(=O)NCCc2ccc(OC(F)F)cc2)oc2ccccc12 | · | · | 8 | · | ·
Cc1cc(C)c2c(c1)-c1c(ssc1=S)C(C)(C)N2C(=O)CSc1nncn1C | 46* | 12 | 4 | -1 | 9.8*
O=C(CSc1nnc(Cc2ccccc2)o1)Nc1cccc(F)c1 | 43* | 6 | 14 | 4 | >38
CCOC(=O)CN1C(=O)N[C@@H](c2cccc(C(F)(F)F)c2)C(C(C)=O)=C1C | 35* | · | · | · | >38
CCc1noc(C)c1C(=O)N1CC(C)SC1=Nc1ccc(Cl)cc1 (stereo not given) | · | · | 2 | · | ·
CCO[C@H]1OC(C(=O)NCc2ccccc2)=C[C@@H](c2ccc(C(F)(F)F)cc2)[C@@H]1CCCO | 2 | 18 | 19 | 1 | ·
